In the library only some 10% were active in any assay of this set; here they are far more common.
BAZ2B inh: inhibitors of human BAZ2B bromodomain | AlphaScreen BAZ2B-H3K14Ac peptide displacement | Potency, µM (series often up to 114 µM), without a hit: at the top dose activity change, negative = inhibition, usual class: inhibitors | actives 4.4% (n = 360,000); note: potency is the fitted concentration of half-maximal effect; % is set by controls: 0 for no effect and ±100 for the full control effect; nearly all actives have a fitted effect of over 60% in size
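AlphaScreen luminescence quantifies BAZ2B engagement of H3K14Ac peptide; the protein and biotinylated peptide are both at 50 nM final, buffer PBS pH 7.4 with 0.01% Tween-20, all steps at room temperature.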
HP1b chromo inh: blocks HP1-beta chromodomain binding to methylated histone tails; AID 540317; AlphaScreen HP1-beta / biotin-H3K9me3 peptide binding; actives 0.56% (n = 390,000); Potency, µM (highest dose often 114 µM), for inactives: at the highest dose activity change, negative = inhibition, most hits filed as inhibitors; P83916; note: potency is the fitted concentration of half-maximal effect; nearly all actives have a fitted effect of over 70% in size
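AlphaScreen: HP1-beta (50 nM) preformed 30 min with biotin-H3(1-18)K9me3 peptide (50 nM) in PBS pH 7.4, 0.01% Tween-20. Compound added for 30 min at RT, then streptavidin donor/nickel chelate acceptor beads (10 ug/mL) for 30 min.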
JMJD2A Tudor inh: blocks the human JMJD2A Tudor domain. actives 4.4% (n = 390,000). O75164. AlphaScreen JMJD2A-Tudor / H3K4me3 peptide binding. Potency, µM (series often up to 114 µM), inactives show top-dose activity change, negative = inhibition, hits mostly inhibitors. AID 504339; note: potency is the fitted concentration of half-maximal effect; % is set by controls: 0 for no effect and ±100 for the full control effect; nearly all actives have a fitted effect of over 50% in size
G9a inh: inhibitors of human histone lysine methyltransferase G9a; AID 504332; Potency, µM (titrated, usually from 102 µM), for inactives: at the highest dose activity, negative = inhibition, most hits filed as inhibitors; actives 8.8% (n = 350,000); G9a H3K9 monomethylation, AlphaScreen, 2 h; Q96KQ7; note: potency is the fitted concentration of half-maximal effect; % is set by controls: 0 for no effect and ±100 for the full control effect; nearly all actives have a fitted effect of over 75% in size
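Quantitative HTS format: methyltransferase activity on a biotin-tagged H3K9 peptide is measured by AlphaScreen, using a rabbit anti-monomethyl-H3K9 antibody with streptavidin donor and anti-IgG acceptor beads. Final levels are 20 nM enzyme, 500 nM peptide, 20 uM SAM; 2 h RT.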
CtBP-E1A inh: blocks the CtBP interaction with E1A; AlphaScreen GST-E1A/His-CtBP binding, 1536-well; hits give low values; actives 0.49% (n = 340,000); activity change, % (no concentration beside the values); in the data active = activity change below about -65%; inconclusive = mostly about -30% to -63%; note: % is set by controls: 0 for no effect and ±100 for the full control effect
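AlphaScreen with 125 nM GST-E1A and 125 nM His-CtBP (5X stocks) in Tris pH 8.0, 300 mM NaCl, BSA, Tween 20, TCEP. Compounds preincubated 2 h at 37 deg C, then glutathione donor/nickel acceptor beads added for 1 h at 37 deg C in dark.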
Six1-Eya2 blk: inhibitors of human Six1/Eya2 interaction; activity change, % (no concentration beside the values); actives 0.56% (n = 360,000); Q15475+O00167; AlphaScreen GST-Six1/His-Eya2 binding, biochemical; hits give low values; in the data active = activity change below about -65%; inconclusive = mostly about -30% to -63%; note: % is set by controls: 0 for no effect and ±100 for the full control effect
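AlphaScreen luminescence read after one hour at 37 °C in darkness. Pin-transferred compounds met GST-Six1 and His-Eya2 protein (5X stock 250 nM/500 nM) plus glutathione donor and Ni-chelate acceptor beads (5X, 50 ug/mL).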
* marks the source's active call; other numbers are inactive results; ! = not active in a repeat; [ ] = dose if it differs, or a comment. Unless noted, calls come from the whole dose curve; as a rule, active = well fitted inhibition curve with a large enough effect; inconclusive = small, poorly fitted or top-dose-only effect; inactive = no such curve, though single readings can be large or run the other way.

Results for C=CCN1C(=O)NC(=O)/C(=C/c2cc3c4c(c2)CCCN4CCC3)C1=O ?
BAZ2B inh: 50µM*; HP1b chromo inh: 20µM*; JMJD2A Tudor inh: inconclusive; G9a inh: inconclusive; CtBP-E1A inh: 1; Six1-Eya2 blk: -9

What do the screens show for `CN1CCN(C(=O)COc2ccc(Oc3ccccc3)cc2)CC1`?
BAZ2B inh: -7%; HP1b chromo inh: 10%; JMJD2A Tudor inh: -10%; G9a inh: inconclusive; CtBP-E1A inh: -10; Six1-Eya2 blk: 6

What do the screens show for `O=c1[nH]c(SCc2n[nH]c(=S)n2-c2ccccc2)nc2ccccc12`?
BAZ2B inh: -10%; HP1b chromo inh: 24%; JMJD2A Tudor inh: 7.9µM*; G9a inh: inconclusive; CtBP-E1A inh: -12; Six1-Eya2 blk: 2

What do the screens show for `NC(=O)CI`?
G9a inh: 2.4µM*

How did Cc1c(O)c(=O)ccn1C do in these assays?
BAZ2B inh: 45µM*; HP1b chromo inh: 46%; JMJD2A Tudor inh: 16µM*; G9a inh: 1.6µM*!; CtBP-E1A inh: -2; Six1-Eya2 blk: -12

How did CC(=O)NC(Cc1ccc(N(CCCl)CCCl)cc1)C(=O)NC(CC(C)C)C(=O)O (configuration not stated) do in these assays?
BAZ2B inh: inconclusive; HP1b chromo inh: 15%; JMJD2A Tudor inh: -27%; G9a inh: 50µM*; CtBP-E1A inh: 0; Six1-Eya2 blk: 3

Results for CC(=O)c1ccc2c(c1)C1C(Cl)C(Sc3ccccc3[N+](=O)[O-])CC1C(C(=O)O)N2 (configuration not stated) ?
BAZ2B inh: 10µM*; HP1b chromo inh: inconclusive; JMJD2A Tudor inh: 35µM*; G9a inh: 7.9µM*; CtBP-E1A inh: 4; Six1-Eya2 blk: -21

How did O=C(O)c1[nH]c(=O)[nH]c(=O)c1F do in these assays?
BAZ2B inh: 50µM*; HP1b chromo inh: -1%; JMJD2A Tudor inh: 7.1µM*; G9a inh: 28µM*; CtBP-E1A inh: -1; Six1-Eya2 blk: 4

What do the screens show for `O=C1NC(=S)N(c2ccc(Cl)cc2)C(=O)/C1=C/N1CCN(C(=O)c2ccco2)CC1`?
BAZ2B inh: -39%; HP1b chromo inh: 17%; JMJD2A Tudor inh: -8%; G9a inh: 50µM*; CtBP-E1A inh: 0; Six1-Eya2 blk: 0

What do the screens show for `Cc1ccc(-n2c(O)c(/C=C/C=Nc3ccccc3)c(=O)[nH]c2=O)cc1`?
BAZ2B inh: -4%; HP1b chromo inh: 35%; JMJD2A Tudor inh: -28%; G9a inh: inconclusive; CtBP-E1A inh: -2; Six1-Eya2 blk: 4

How did C[N+]1(C)[C@@H]2CC[C@H]1CC(OC(=O)[C@@H](CO)c1ccccc1)C2 (some centres not stated) do in these assays?
BAZ2B inh: -16%; HP1b chromo inh: -9%; JMJD2A Tudor inh: inconclusive; G9a inh: 7.9µM*!; Six1-Eya2 blk: -1

How did CCN(CC)c1ccc(N=Cc2c(O)n(Cc3ccco3)c(=O)[nH]c2=O)cc1 do in these assays?
BAZ2B inh: -7%; HP1b chromo inh: 24%; JMJD2A Tudor inh: -5%; CtBP-E1A inh: -5; Six1-Eya2 blk: -1

How did CCOC(=O)c1cnc2c(ccc3ccccc32)c1Nc1ccc(C(C)=O)cc1 do in these assays?
BAZ2B inh: 2%; HP1b chromo inh: 31%; JMJD2A Tudor inh: -13%; G9a inh: -46%[59 µM]

Results for CCN(CC)P(=O)(Nc1ccc([N+](=O)[O-])cc1)c1c(C)nn(CCC#N)c1NC(=O)c1ccc(Cl)cc1 (configuration not stated) ?
BAZ2B inh: -16%; HP1b chromo inh: -23%; JMJD2A Tudor inh: -30%; G9a inh: inconclusive; CtBP-E1A inh: -2; Six1-Eya2 blk: 2

What do the screens show for `NC(=O)CNC(=O)[C@H](Cc1ccccc1)NC(=O)[C@H](CCCN=C(N)N)NC(=O)[C@@H](N)Cc1ccc(O)cc1`?
G9a inh: 37%[59 µM]

How did CCCOc1ccc(N2CC(C(=O)Nc3ccccc3F)CC2=O)cc1 (configuration not stated) do in these assays?
BAZ2B inh: 2%; HP1b chromo inh: 27%; JMJD2A Tudor inh: -8%; G9a inh: inconclusive; CtBP-E1A inh: -1; Six1-Eya2 blk: 1

What do the screens show for `CC(C)(C)C(=O)OC1=CN(Cc2ccccc2)S(=O)(=O)c2ccccc21`?
BAZ2B inh: 5%; HP1b chromo inh: 71%; JMJD2A Tudor inh: 14%; G9a inh: 23%[59 µM]

What do the screens show for `Oc1ccc2c3c1O[C@H]1c4c(c5ccccc5n4Cc4ccccc4)C[C@@]4(O)C(C2)N(CC2CC2)CC[C@]314`?
G9a inh: -40%[59 µM]

Bioassay records (PubChem BioAssay)
